For assay [1], the target named is Lysosomal acid glucosylceramidase (Homo sapiens) (UniProt P04062). The assay is described as follows: Glucocerebrosidase-p2 (AID 348; in the data active = potency below about 10 µM; also: potency is read from the fitted curve at half-maximal effect). Conditions: purified GBA, blue fluorogenic substrate, 40 min. The gist of the method:
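Compounds titrated from 0.6 nM upwards against 0.2 nM enzyme in pH 5.9 citric acid/KH2PO4, taurocholate, tween-20; blue fluorogenic substrate 80 uM, 40 min room temperature, stopped and read Ex 365/Em 440 for AC50.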

Assay [2] can be described thus: AP1 Signaling Pathway (AID 357; active = well fitted curve in either direction with a large enough effect, not every such curve was filed as active;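 also: ME-180 reporter cells stimulated with EGF at its EC50 level; % is scaled to controls: 0 for no effect and ±100 for the full control effect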). Conditions: ME-180 AP-1-bla reporter, EGF-induced, beta-lactamase ratio, 5 h; at 7.69 µM (top of the series) unless noted. The procedure, abridged: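 Modulation of EGF-driven AP-1 transcription was assessed with a beta-lactamase reporter in ME-180 cells. Compound and EC50 EGF were co-incubated 5 hours at 37 °C before 2.5-hour CCF4 loading at room temperature and dual-emission reading.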

Assay [3] deals with Cytochrome P450 1A2 (Homo sapiens) (UniProt P05177). The experiment in a line: p450-cyp1a2 (AID 410; calls by dose curve; also: potency is read from the fitted curve at half-maximal effect). Conditions: recombinant CYP1A2, luciferin-ME demethylation, luminescence; series mostly up to 57 µM. The procedure, abridged:
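Inhibition was calculated relative to 57 uM furafylline (full inhibition). The reaction used human CYP1A2 at 20nM with Luciferin-ME at its Km, 100uM, driven by an NADPH-regenerating system for 60 min at room temperature.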

Assay [4] is described as follows: NFAT Signaling Pathway (AID 444; active = well fitted curve in either direction with a large enough effect, not every such curve was filed as active;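 also: carbachol stimulus at about its EC50 of 1 µM final; % is scaled to controls: 0 for no effect and ±100 for the full control effect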). Conditions: Jurkat NFAT-bla M1, carbachol, beta-lactamase ratio, 5 h; at 7.69 µM (top of the series) unless noted. The gist of the method: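 Read-out: CCF4 FRET ratio (460 nm/530 nm) after 1 h RT dye loading, used for %activity and AC50 from titration series. Cells: Jurkat NFAT-β-lactamase/M1 line, treated with compound plus 1 uM carbachol for 5 h, 37 °C.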

Assay [5] deals with Glucocorticoid receptor (Homo sapiens) (UniProt P04150). The assay is described as follows: GR-GFP Redistribution (AID 450;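 active = compounds whose dose series gives a full or clear partial fitted curve of increased nuclear translocation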; also: potency is read from the fitted curve at half-maximal effect). The conditions noted are these: U2OS GR-GFP nuclear translocation, laser cytometry, 2 h.
Chain of Glucocorticoid receptor (Homo sapiens) (P04150 whole entry, looked up): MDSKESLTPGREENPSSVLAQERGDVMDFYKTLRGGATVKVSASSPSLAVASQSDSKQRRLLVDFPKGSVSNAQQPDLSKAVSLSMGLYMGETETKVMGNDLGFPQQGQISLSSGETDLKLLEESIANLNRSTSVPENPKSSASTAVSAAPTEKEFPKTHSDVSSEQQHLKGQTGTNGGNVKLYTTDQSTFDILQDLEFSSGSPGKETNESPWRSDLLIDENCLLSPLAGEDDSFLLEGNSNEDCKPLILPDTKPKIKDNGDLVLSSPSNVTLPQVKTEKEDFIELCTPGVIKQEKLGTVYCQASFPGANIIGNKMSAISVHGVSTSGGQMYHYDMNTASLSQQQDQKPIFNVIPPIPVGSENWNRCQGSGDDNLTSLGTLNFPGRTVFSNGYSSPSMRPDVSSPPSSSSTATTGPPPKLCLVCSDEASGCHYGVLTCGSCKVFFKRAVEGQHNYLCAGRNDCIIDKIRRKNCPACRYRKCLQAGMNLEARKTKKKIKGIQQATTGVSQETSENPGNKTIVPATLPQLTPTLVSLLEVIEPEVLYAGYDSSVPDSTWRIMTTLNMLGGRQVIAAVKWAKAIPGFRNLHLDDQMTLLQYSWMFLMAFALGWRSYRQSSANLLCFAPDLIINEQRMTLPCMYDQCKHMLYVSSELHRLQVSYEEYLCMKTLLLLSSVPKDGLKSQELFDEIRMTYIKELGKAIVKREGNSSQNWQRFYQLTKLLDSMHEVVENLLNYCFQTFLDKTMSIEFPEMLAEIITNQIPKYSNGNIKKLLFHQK
The target is the same in assay [6]. The assay is described as follows: GR-EFC Redistribution (AID 451; calls by dose curve; also: potency is read from the fitted curve at half-maximal effect). Conditions: CHO-K1 GR-EFC translocation, beta-gal luminescence, 2 h. The gist of the method:
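Translocation of GR-ED fusion to nuclear EA restores b-gal, read by luminescence after 1 h room-temperature detection. Engineered CHO-K1 biosensor cells, 1,000/well, exposed 2 h at 37 C to titrations up to 46 uM final.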

In assay [7] the target is Mitogen-activated protein kinase 10 (Mus musculus) (UniProt Q61831). The experiment in a line: JNK3 AlphaScreen Assay (AID 530; active = well fitted curve in either direction with a large enough effect, not every such curve was filed as active;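 also: kinase came from lysate of stimulated human HepG2 cells; signal reports phosphorylation of biotinylated GST-cJun 1-79 at Ser73 with 10 µM ATP; % is scaled to controls: 0 for no effect and ±100 for the full control effect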). The conditions noted are these: JNK3 lysate, c-Jun phosphorylation; series mostly up to 57.1 µM. The gist of the method:
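Room-temperature AlphaScreen kinase assay; pre-activated HepG2 lysate as JNK3 source, biotin-GST-cJun(1-79) substrate, 10 uM ATP, compound 15 min preincubation.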

For assay [8], the target named is 3',5'-cyclic-AMP phosphodiesterase 4B (Homo sapiens) (UniProt Q07343). The experiment in a line: qHTS Assay for Inhibitors of PDE-IV (AID 607; active = well fitted activation curve with a large enough effect in the main read-out, with a control signal flat, not every such curve was filed as active; also: % of control where 0% means no effect). The conditions noted are these: HEK293 ACTOne CNG channel cells, membrane potential fluorescence; series mostly up to 22.9 µM. The gist of the method: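 HEK293 ACTOne cells with CNG channel (1000/well), endogenous PDE4; membrane potential dye, compounds up to 22.9 uM final. Fluorescence Ex 535/Em 590; RO 20-1724 (100 uM final) as reference.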
Chain of 3',5'-cyclic-AMP phosphodiesterase 4B (Homo sapiens) (Q07343 whole entry, looked up): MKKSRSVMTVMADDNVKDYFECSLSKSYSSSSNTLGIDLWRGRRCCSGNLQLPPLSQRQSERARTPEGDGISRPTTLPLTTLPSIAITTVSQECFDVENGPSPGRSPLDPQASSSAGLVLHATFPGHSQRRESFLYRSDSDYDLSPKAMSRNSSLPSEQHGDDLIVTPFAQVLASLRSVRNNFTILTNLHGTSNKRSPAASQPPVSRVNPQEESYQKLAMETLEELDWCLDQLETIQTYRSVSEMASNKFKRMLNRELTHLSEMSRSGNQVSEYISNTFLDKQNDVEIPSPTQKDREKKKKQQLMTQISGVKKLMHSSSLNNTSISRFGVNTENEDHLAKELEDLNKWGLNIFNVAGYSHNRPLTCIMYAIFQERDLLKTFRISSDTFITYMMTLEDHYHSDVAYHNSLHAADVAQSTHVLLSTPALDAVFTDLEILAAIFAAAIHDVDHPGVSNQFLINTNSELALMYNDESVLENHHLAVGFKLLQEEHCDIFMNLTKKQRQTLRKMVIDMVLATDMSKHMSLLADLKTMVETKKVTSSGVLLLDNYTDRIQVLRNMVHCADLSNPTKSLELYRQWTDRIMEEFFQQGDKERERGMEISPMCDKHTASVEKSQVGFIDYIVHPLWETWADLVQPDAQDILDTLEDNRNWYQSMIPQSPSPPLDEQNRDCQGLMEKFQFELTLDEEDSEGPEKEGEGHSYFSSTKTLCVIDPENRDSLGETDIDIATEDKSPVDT
(In general: Quantitative high-throughput screening tests each substance at several concentrations.)

Assay [9] addresses Cytochrome P450 3A4 (Homo sapiens) (UniProt P08684). The experiment in a line: qHTS Assay for Inhibitors and Substrates of Cytochrome P450 3A4 (AID 884). Also: potency is read from the fitted curve at half-maximal effect; nearly all actives have a fitted effect of over 50% in size. The conditions noted are these: recombinant CYP3A4, Luciferin-PPXE luminescence; series mostly up to 57.1 µM. The gist of the method:
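20 nM human CYP3A4 with 25 uM Luciferin-PPXE (at KM) in 200 mM KPO4, preincubated 10 min with compound; NADPH regeneration started a 60 min RT reaction. Luciferin detected by luminescence, normalized to 57 uM ketoconazole as full inhibition.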

For assay [10] the target is unchanged. The assay is described as follows: qHTS Assay for Activators of Cytochrome P450 3A4 (AID 885). Also: nearly all actives have a fitted effect of over 65% in size. Conditions: recombinant CYP3A4, Luciferin-PPXE luminescence, 60 min; series mostly up to 57.1 µM. The gist of the method:
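Human CYP3A4 (20 nM) with Luciferin-PPXE at 25 uM (its KM) in 200 mM KPO4; 10 min compound preincubation, then NADPH regeneration and 60 min reaction at RT. Luciferin read by luminescence; normalized to 57 uM ketoconazole full inhibition.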

The nature of assay [11]: qHTS Assay for Lipid Storage Modulators (AID 1519; calls by dose curve). Conditions: Drosophila S3 cells, BODIPY lipid droplet/cell ratio, laser cytometry, cells loaded with oleic acid; for activity change, negative = inhibition: at 57.5 µM (top of the series). The procedure, abridged:
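Cells seeded at 5,000 per well were treated with compounds over a concentration series and loaded with oleic acid (400 uM, as added). Lipid droplet fluorescence (488 nm excitation, 500-530 nm channel) was read by laser-scanning cytometry and normalized to 20 uM Triacsin C.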

Assay [12] has as its target Dual specificity protein kinase CLK4 (Homo sapiens) (UniProt Q9HAZ1). The experiment in a line: qHTS Assay for Inhibitors of CDC-like Kinase 4 (Kinase-Glo Assay) (AID 1770). Also: nearly all actives have a fitted effect of over 65% in size. Also: potency is read from the fitted curve at half-maximal effect. The conditions noted are these: recombinant Clk4, Kinase-Glo ATP depletion luminescence; series mostly up to 66.7 µM. The procedure, abridged:
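Luminescent ATP-depletion read-out (Kinase-Glo) after 4.5 h room-temperature reaction of Clk4 (25 nM final) with RS peptide (100 uM) and ATP (1 uM), pH 7.5 Tris buffer with MgCl2 and DTT.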

The target is the same in assay [13]. The experiment in a line: qHTS Assay for Inhibitors of CDC-like Kinase 4 (ADP-Glo Assay) (AID 1771). Also: nearly all actives have a fitted effect of over 70% in size. Also: potency is read from the fitted curve at half-maximal effect. The conditions noted are these: recombinant CLK4, ADP-Glo luminescence; series mostly up to 80 µM. The gist of the method:
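Kinase reaction: Clk4 at 25 nM, RS repeat peptide substrate at 100 uM, ATP at 1 uM, 1 hr, room temperature. Product ADP detected as luciferase signal via ADP-Glo.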

The target of assay [14] is Ubiquitin carboxyl-terminal hydrolase 1 (Homo sapiens) (UniProt O94782). The assay is described as follows: Inhibitors of USP1/UAF1: Pilot qHTS (AID 504865).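 Also: rhodamine fluorescence freed from ubiquitin-rhodamine substrate followed over time; top concentration of the series differs between compounds; % is scaled to controls: 0 for no effect and ±100 for the full control effect; nearly all actives have a fitted effect of over 35% in size.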 Conditions: purified USP1/UAF1, Ub-rhodamine cleavage fluorescence; series mostly up to 54.9 µM. The procedure, abridged:
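Deubiquitinase activity followed as kinetic rhodamine fluorescence release from 150 nM Ub-Rho. 1 nM USP1/UAF1 with compound, after 15 min room-temperature preincubation, in HEPES pH 7.8 buffer containing TCEP, EDTA, BSA and Tween-20.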

Assay [15] in a line: Primary qHTS for small molecule stabilizers of the endoplasmic reticulum resident proteome: Secreted ER Calcium Modulated Protein (SERCaMP) assay (AID 1508630). Also: % is scaled to controls: 0 for no effect and ±100 for the full control effect. The conditions noted are these: SH-SY5Y GLuc-SERCaMP (Gaussia luciferase released on ER calcium loss) secretion, thapsigargin, luminescence; series mostly up to 38.4 µM. The procedure, abridged:
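GLuc-SERCaMP-expressing SH-SY5Y cells, pretreated 16 h with compound, are challenged with thapsigargin to empty ER calcium stores; after 4 h, coelenterazine is added directly to the medium and luminescence is imaged.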

Assay [16] in a line: Stat Signaling Pathway (AID 446; active = well fitted curve in either direction with a large enough effect, not every such curve was filed as active). Conditions: ME-180 SIE beta-lactamase reporter, IL-6 stimulated, 5 h; at 7.69 µM (top of the series) unless noted. The gist of the method: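 ME-180 cells carrying a SIE-driven beta-lactamase reporter are stimulated with 40 pM IL-6 for 5 h at 37C in the presence of compound. The 460/530 nm FRET substrate ratio is read after 2.5 h at RT. Data are normalised to 300 pM IL-6 and to 125 nM JAK inhibitor controls.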

The target in assay [17] is Cytochrome P450 2C9 (Homo sapiens) (UniProt P11712). The assay is described as follows: qHTS Assay for Inhibitors and Substrates of Cytochrome P450 2C9 (AID 883). Also: potency is read from the fitted curve at half-maximal effect; nearly all actives have a fitted effect of over 60% in size. Conditions: recombinant CYP2C9, luciferin-H luminescence, 60 min; series mostly up to 57.1 µM. The gist of the method:
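Luminescent read-out of deoxyluciferin hydroxylation, normalized to 57uM sulphaphenazole (AC100). Reaction: 10nM enzyme, 100uM Luciferin-H (equal to KM), 25mM KPO4, 10 min compound preincubation, then 60 min with NADPH regeneration, both at 37C.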

The target in assay [18] is Cytochrome P450 2C19 (Homo sapiens) (UniProt P33261). The experiment in a line: qHTS Assay for Inhibitors and Substrates of Cytochrome P450 2C19 (AID 899). Also: potency is read from the fitted curve at half-maximal effect; nearly all actives have a fitted effect of over 60% in size. The conditions noted are these: recombinant CYP2C19, luciferin-H EGE luminescence; series mostly up to 57.1 µM. The gist of the method:
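Luminescence readout of luciferin formed from 10uM Luciferin-H EGE (KM level) by 5 nM CYP2C19 in 50mM KPO4. 60 min NADPH-driven reaction at 37C after 10 min compound preincubation; data scaled to 57uM ketoconazole inhibition.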

Where [19] appears, read: measured here: cell count channel max response.
[20] abbreviates: measured here: lipid channel max response.

Inconclusive results are not listed. The source made the active and inactive calls. Unless noted, calls follow the shape of the dose curve; as a rule, active = well fitted curve in the direction sought with a large enough effect; inconclusive = small, poorly fitted or top-dose-only effect, or another doubt; inactive = no such curve, though single readings can be large; an effect the other way counts as inactive or inconclusive.

Chain of Ubiquitin carboxyl-terminal hydrolase 1 (Homo sapiens) (O94782 whole entry, looked up): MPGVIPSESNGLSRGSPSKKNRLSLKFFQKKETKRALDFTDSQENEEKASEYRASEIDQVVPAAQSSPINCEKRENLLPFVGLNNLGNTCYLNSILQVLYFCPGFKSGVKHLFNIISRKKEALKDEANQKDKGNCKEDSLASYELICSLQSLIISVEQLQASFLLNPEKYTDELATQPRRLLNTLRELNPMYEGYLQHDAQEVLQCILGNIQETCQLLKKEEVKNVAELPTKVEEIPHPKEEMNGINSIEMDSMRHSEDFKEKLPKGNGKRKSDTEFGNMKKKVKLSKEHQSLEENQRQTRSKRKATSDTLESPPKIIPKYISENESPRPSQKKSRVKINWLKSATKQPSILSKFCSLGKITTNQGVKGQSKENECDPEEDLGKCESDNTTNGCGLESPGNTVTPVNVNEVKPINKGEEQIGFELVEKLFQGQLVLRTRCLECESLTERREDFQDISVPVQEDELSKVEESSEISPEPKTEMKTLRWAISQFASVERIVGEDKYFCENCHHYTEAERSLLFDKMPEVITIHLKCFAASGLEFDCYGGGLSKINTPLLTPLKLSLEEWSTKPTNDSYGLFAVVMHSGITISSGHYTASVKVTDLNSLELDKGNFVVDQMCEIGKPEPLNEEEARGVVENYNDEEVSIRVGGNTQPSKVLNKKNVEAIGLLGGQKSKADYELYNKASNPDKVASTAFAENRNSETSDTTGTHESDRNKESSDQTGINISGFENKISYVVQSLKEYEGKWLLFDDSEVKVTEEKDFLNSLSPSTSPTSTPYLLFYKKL
Chain of Lysosomal acid glucosylceramidase (Homo sapiens) (P04062 whole entry, looked up): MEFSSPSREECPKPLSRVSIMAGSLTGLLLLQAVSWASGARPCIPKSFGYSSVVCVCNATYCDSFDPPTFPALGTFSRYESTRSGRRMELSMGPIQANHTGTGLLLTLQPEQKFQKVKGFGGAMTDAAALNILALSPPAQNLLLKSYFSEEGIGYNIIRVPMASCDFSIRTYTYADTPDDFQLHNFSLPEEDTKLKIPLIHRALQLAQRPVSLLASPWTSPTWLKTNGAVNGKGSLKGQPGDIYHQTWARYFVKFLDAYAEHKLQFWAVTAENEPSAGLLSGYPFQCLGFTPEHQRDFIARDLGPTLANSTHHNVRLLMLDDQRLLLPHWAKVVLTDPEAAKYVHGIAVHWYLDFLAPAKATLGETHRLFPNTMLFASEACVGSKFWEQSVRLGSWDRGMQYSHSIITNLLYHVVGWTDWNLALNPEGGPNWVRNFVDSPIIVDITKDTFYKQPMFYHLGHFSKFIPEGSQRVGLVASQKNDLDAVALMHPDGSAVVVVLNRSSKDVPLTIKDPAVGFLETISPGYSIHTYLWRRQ
Chain of Dual specificity protein kinase CLK4 (Homo sapiens) (Q9HAZ1 whole entry, looked up): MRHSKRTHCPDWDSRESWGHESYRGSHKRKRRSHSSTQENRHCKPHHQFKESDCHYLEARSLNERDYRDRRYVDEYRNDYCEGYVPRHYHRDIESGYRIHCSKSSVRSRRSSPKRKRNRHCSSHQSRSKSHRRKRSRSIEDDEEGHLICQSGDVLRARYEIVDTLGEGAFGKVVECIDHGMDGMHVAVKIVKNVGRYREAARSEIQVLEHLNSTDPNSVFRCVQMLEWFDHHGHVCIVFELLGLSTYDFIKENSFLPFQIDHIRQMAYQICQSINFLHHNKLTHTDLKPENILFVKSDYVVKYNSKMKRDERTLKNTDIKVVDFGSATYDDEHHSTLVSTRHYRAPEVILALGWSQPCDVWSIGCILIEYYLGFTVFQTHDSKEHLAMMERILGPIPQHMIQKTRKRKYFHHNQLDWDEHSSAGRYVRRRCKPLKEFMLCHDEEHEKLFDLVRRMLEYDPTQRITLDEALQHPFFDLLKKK
Chain of Cytochrome P450 1A2 (Homo sapiens) (P05177 whole entry, looked up): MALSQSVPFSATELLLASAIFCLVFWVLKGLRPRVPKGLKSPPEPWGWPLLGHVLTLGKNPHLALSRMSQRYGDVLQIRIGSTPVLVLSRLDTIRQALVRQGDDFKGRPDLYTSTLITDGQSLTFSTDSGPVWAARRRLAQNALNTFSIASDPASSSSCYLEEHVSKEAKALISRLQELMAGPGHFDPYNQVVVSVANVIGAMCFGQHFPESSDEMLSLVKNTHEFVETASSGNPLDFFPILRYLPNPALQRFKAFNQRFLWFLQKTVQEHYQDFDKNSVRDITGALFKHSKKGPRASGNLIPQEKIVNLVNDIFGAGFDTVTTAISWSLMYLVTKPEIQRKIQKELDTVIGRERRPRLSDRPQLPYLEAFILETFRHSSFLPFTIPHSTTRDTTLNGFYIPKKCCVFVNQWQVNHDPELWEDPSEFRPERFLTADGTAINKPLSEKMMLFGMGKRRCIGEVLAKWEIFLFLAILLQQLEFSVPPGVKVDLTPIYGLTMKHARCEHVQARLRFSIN
Chain of Cytochrome P450 3A4 (Homo sapiens) (P08684 whole entry, looked up): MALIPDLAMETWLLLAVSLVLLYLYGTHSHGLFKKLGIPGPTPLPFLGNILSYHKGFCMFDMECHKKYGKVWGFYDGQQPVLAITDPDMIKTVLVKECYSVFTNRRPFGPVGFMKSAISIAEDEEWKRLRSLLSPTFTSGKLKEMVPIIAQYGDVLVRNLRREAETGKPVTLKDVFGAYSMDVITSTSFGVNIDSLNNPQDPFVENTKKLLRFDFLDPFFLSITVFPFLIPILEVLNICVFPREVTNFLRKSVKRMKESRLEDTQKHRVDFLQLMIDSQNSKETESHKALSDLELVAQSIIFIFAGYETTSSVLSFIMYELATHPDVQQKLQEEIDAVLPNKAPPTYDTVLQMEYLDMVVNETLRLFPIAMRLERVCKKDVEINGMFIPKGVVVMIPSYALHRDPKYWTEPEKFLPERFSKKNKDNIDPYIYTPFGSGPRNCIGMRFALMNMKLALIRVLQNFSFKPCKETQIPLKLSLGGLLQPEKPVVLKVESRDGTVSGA
Chain of Cytochrome P450 2C9 (Homo sapiens) (P11712 whole entry, looked up): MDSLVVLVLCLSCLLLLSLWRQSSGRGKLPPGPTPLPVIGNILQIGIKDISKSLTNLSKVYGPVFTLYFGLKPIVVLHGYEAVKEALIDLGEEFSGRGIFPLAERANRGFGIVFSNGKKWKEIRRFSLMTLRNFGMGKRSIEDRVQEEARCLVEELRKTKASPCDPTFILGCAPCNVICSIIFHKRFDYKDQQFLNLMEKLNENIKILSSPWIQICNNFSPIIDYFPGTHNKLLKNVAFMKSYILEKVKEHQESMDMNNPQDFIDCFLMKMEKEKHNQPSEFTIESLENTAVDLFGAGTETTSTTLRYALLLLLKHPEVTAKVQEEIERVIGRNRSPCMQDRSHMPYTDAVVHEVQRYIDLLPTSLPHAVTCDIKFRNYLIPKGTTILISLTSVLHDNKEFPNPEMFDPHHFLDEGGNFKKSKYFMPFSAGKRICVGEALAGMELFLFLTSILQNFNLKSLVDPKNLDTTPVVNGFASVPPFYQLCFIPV

Consider `O=c1c(-c2ccc(F)cc2)nc2cnc(N3CCNCC3)nc2n1Cc1ccc(F)cc1`, for which the Potency is > 11.4 µM (inactive) in assay [1]; 15.8 µM (active) in assay [3]; > 9.22 µM (inactive) in assay [5]; > 46 µM (inactive) in assay [6]; 7.94 µM (active) in assay [9]. Also, the activity change, negative = inhibition in [2] was 115% [activator] (active); in assay [4], 163% [activator] (active); in assay [11], 2.38% (inactive). Further, the compound was called inactive in [7]. Besides, the Potency entry in assay [8], in assay [10], in assay [12], in [13], in assay [14] and in assay [15] was “inactive” throughout. The max response in assay [11] (setting [19]) turned out to be 7.95%; in assay [11] (setting [20]) it was 9.79%.

In the case of `COc1ccc(CNc2ncnc3ccc(-c4cccc(NS(C)(=O)=O)c4)cc23)c(OC)c1`, the Potency is > 11.4 µM (inactive) in assay [1]; 7.94 µM (active) in assay [3]; > 46 µM (inactive) in [5]; > 46 µM (inactive) in assay [6]; 0.501 µM (active) in assay [17]; 2 µM (active) in assay [9]. Also, the Potency is 2.51 µM (active) in assay [18], 11.2 µM (active) in assay [12] and 25.1 µM (active) in assay [13]. For the same compound, the activity, negative = inhibition in assay [16] was -11.9% (inactive). The compound was classed as inactive in assay [7]. The Potency entry in assay [10], in [14] and in assay [15] was “inactive” in each case. For the same compound, in assay [11], the activity change, negative = inhibition is -4.77% (inactive). Moreover, the max response in assay [11] (setting [19]) was -8.13%; in assay [11] (setting [20]), -11.3%.

Regarding `CN(C)Cc1ccccc1-c1nc(NC2CCNCC2)c2ccccc2n1`, the values for the Potency in assay [1], in assay [5] and in assay [6] were > 11.4 µM (inactive), > 46 µM (inactive) and > 46 µM (inactive), respectively. Further, the activity change, negative = inhibition was 24.8% (inactive) in assay [2], -15% (inactive) in [4] and 2.42% (inactive) in assay [11]. For the same compound, the call in assay [7] was inactive. Further, the Potency entry in assay [8], in [12], in assay [13], in assay [14] and in [15] was “inactive” throughout. Moreover, the max response in [11] (setting [19]) was determined as 8.01%; in assay [11] (setting [20]) it was 7.24%.

Regarding `N#CCCn1c(=O)c(-c2ccc(F)cc2)nc2cnc(N3CCOCC3)nc21`, the activity change, negative = inhibition in assay [2] is -0.71% (inactive); in [4], 13.6% (inactive); in assay [11], 3.46% (inactive). Also, the activity, negative = inhibition in assay [16] is 10.6% (inactive). For the same compound, the Potency in [5] is > 9.22 µM (inactive); in [6] it was > 46 µM (inactive). Besides, in assay [7], the result was inactive. Besides, the Potency result in assay [8], in [12], in [13], in assay [14] and in [15] was “inactive” in each case. Besides, the max response in [11] (setting [19]) is 20.8%; in [11] (setting [20]), 23%.

Regarding `Cc1cccc(CNc2cc(-c3c(C)noc3C)ncn2)c1`, the Potency is > 11.4 µM (inactive) in assay [1]; 1 µM (active) in assay [3]; > 46 µM (inactive) in assay [5]; > 46 µM (inactive) in [6]; 5.01 µM (active) in [9]; 15.8 µM (active) in assay [12]. Also, in [13], the Potency is 15.8 µM (active). Besides, the activity change, negative = inhibition in assay [2] was -5.03% (inactive); in [4], -10.8% (inactive); in assay [11] it was 8.24% (inactive). Moreover, the activity, negative = inhibition in assay [16] was -4.88% (inactive). Moreover, the compound was classed as inactive in assay [7]. In addition, the Potency result in [8], in assay [10], in [14] and in [15] was “inactive” in each case. Further, the max response in assay [11] (setting [19]) was found to be 14.9%; in assay [11] (setting [20]) it was 22%.

For `CCNc1ncc2ncc(=O)n(CCOC)c2n1`, the Potency in assay [1] is > 11.4 µM (inactive); in [5], > 46 µM (inactive); in assay [6], > 46 µM (inactive); in assay [12], 15.8 µM (active); in assay [13], 11.2 µM (active). Besides, the activity change, negative = inhibition is -22.6% (inactive) in [2], 4.31% (inactive) in assay [4] and 6.16% (inactive) in assay [11]. In addition, in [16], the activity, negative = inhibition was -26.5% (inactive). The result in assay [7] was inactive. The Potency result in assay [8] and in assay [15] was “inactive” each time. Moreover, the max response in assay [11] (setting [19]) is 18.7%; in [11] (setting [20]), 22.5%.

Source of the values: PubChem BioAssay (NCATS).
